# Laboratory results reported in PubChem BioAssay AID504833 (Johns Hopkins Ion Channel Center, 2011).
# About 2,200 (88%) of roughly 2,500 compounds were called active. So high a share suggests a set chosen from earlier hits. These entries were drawn from the full list. A number with no mark means an inactive call.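 The calls were made as follows: active = primary screen active, with duplicate mean activation above negative control mean plus 3 SD (cut at about 11% in these data); inactive = the rest.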
# Target: High affinity choline transporter 1 (Homo sapiens) (UniProt Q9GZV3)
# Sequence (Q9GZV3 whole entry, looked up): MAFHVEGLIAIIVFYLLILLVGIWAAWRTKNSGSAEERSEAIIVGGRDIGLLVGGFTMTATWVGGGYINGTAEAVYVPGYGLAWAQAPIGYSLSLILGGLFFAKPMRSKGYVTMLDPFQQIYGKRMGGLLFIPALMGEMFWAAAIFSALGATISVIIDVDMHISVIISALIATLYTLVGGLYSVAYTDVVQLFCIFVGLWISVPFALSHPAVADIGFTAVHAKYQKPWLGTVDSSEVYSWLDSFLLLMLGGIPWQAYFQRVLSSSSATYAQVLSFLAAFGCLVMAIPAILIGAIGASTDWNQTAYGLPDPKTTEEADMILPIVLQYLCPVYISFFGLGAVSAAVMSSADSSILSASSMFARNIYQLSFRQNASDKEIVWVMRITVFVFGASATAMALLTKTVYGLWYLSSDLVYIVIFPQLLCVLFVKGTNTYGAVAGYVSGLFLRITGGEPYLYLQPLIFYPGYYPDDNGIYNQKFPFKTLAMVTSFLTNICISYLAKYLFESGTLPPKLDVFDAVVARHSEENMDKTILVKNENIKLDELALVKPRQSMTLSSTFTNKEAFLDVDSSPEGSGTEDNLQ
# Test: CHT activators, confirmation, cell-based, membrane potential dye, duplicate (AID 504833)
# Conditions: CHT-expressing cells, membrane potential dye fluorescence (FDSS); at 10 µM; stronger effect = higher value; % of choline EC20–EC90 response window; HEK293 expressing CHT LV-AA mutant; choline added at its EC20
row,SMILES,activation
1,CCCCCn1c(=O)c(C(=O)Nc2c(C)n(C)n(-c3ccccc3)c2=O)c(O)c2ccccc21,6.79%
2,CCN1CCN(c2ccc([N+](=O)[O-])cc2C#N)CC1,43.4% (active)
3,CN1CCN(c2cc(N3CCNCC3)ccc2[N+](=O)[O-])CC1,80.3% (active)
4,CCOc1ccc(-c2cc(C)[n+](CCN(CC)CC)c(-c3ccc(OCC)cc3)c2)cc1,34.4% (active)
5,CC[N+](CC)(CC)CCCCCCCCCC[N+](CC)(CC)CC,41% (active)
6,Cc1nc2ccc(N3CCN(C)CC3)cc2nc1C,20.3% (active)
